Screen size: about 1,400 compounds; about 560 (40%) were called active.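 How the source made its calls: active means mean inhibition over duplicate tests at 10 µM above 50%; inactive means the rest.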 The set was probably picked from earlier hits. This is one part of the list.
Assay: ASC/caspase-1 reporter retest in S. cerevisiae at one dose, specificity check for NALP1 project (AID 488857)
Settings: S. cerevisiae ASC/Caspase-1, beta-galactosidase luminescence, 24 h; at 10 µM; active compounds read high

Compound | inhibition
O=C(/C=C/c1cccc([N+](=O)[O-])c1)c1ccco1 | 36% (inactive)
Cc1ccc(/C(COc2ccccc2O)=N\O)cc1 | 47.8% (inactive)
COc1ccccc1OCC(=O)NCCSCc1ccccc1Cl | 65.5% (active)
O=C(N/N=C/c1cc(Cl)ccc1O)c1ccc(Br)cc1 | 54.1% (active)
C#CCN(C)CCCOc1ccc(Cl)cc1Cl | 54% (active)
O=C(Nc1nc2c(c(=O)[nH]1)CCCC2)C1CC1 | 31.5% (inactive)
COc1cc(OC)nc(-n2ncc(Br)c(Br)c2=O)n1 | 51.4% (active)
CCN(c1ccccc1)S(=O)(=O)c1cc(NC(=O)Nc2ccccc2C#N)ccc1Cl | 30.4% (inactive)
COc1ccc(/C=C2/CCc3ccccc3C2=O)cc1OC | 61.4% (active)
CC(=O)OCC(=O)[C@H]1CC[C@H]2[C@@H]3CC=C4C[C@@H](O)CC[C@]4(C)[C@H]3CC[C@]12C | 32.5% (inactive)
CCN(c1cccc(C)c1)S(=O)(=O)c1cccc(C(=O)O)c1 | 32.3% (inactive)
O=C(CCC1CCCCC1)N1CCN(Cc2ccc3c(c2)OCO3)CC1 | 67% (active)
CC(C)CN=Cc1c(O)c([N+](=O)[O-])cc2oc3c(c12)CCCC3 | 28.2% (inactive)
COC(=O)CSC1=C(C#N)C(=O)NC(c2ccccc2)S1 (stereo unspecified) | 39.5% (inactive)
CN1CCc2cccc3c2[C@@H]1Cc1ccc(O)c(O)c1-3 | 67% (active)
O=C(CON=C1c2ccccc2-c2ccccc21)NC12CC3CC(CC(C3)C1)C2 | 33% (inactive)

Compound | inhibition
c1ccc(CC2CCN(c3nnnn3-c3ccccc3)CC2)cc1 | 39.6% (inactive)
O=C(NC1=NCCS1)c1ccc(Cl)s1 | 53% (active)
O=C(Nc1cccc(-c2cn3ccccc3n2)c1)c1cccc(Cl)c1 | 58.9% (active)
Cc1cc(C(C)(C)C)cc(S(=O)(=O)Nc2ccc(O)c(C(=O)O)c2)c1C | 27.8% (inactive)
O=C1c2ccsc2SCCN1Cc1c(Cl)cccc1Cl | 56.2% (active)
O=C(c1ccc(Cl)c([N+](=O)[O-])c1)N(c1ccccn1)c1ccccn1 | 23.8% (inactive)
CN(C)CCCN(C(=O)c1sc2ccccc2c1Cl)c1nc2ccc(F)cc2s1 | 55.7% (active)
COc1ccc(C2=C/C(=C/c3cccnc3)C(=O)O2)cc1OC | 28.8% (inactive)
CC[n+]1c(/C=C/c2ccc(N(C)C)cc2)ccc2ccccc21 | 96.5% (active)
C=CCc1cccc(/C=N/c2nc3ccccc3n2CC)c1O | 31.1% (inactive)
O=S(=O)(Cc1cc(Sc2ccccc2)nc(-c2ccccc2)n1)c1ccccc1 | 33.7% (inactive)
CCOC(=O)c1c(C(F)(F)C(F)(F)C(F)(F)C(F)(F)F)n[nH]c1C | 25.5% (inactive)
Cc1cc2ccccn2c1C(C[N+](=O)[O-])c1ccc(N(C)C)cc1 (stereo unspecified) | 21.9% (inactive)
CCN1/C(=C/c2ccc3ccc(C)cc3[n+]2CC)Sc2ccccc21 | 84.9% (active)
O=C(NC(CO)Cc1ccc([N+](=O)[O-])cc1)C(Cl)Cl (stereo unspecified) | 34.8% (inactive)

From PubChem BioAssay AID488857 (Sanford-Burnham Center for Chemical Genomics, 2010)
